Laboratory results reported in PubChem BioAssay (NCI).
The panel holds about 79,000 compounds, 15% with a hit somewhere; the sample as a whole holds those more often. Calls of active or inactive are those of the source. Rule as the data show it: active = growth inhibition above about 70%; inactive = the rest.

Legend:
[1] = NCI Yeast Anticancer Drug Screen. Data for the rad52 strain (AID 147);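 also: 0% = growth of vehicle-treated control cultures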; details: S. cerevisiae rad52 mutant growth inhibition, active compounds read high
Outline: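 Inhibition of yeast growth, referenced to vehicle controls, was the measured output for a strain with defective DNA damage repair.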

[2] = NCI Yeast Anticancer Drug Screen. Data for the wt1 strain (AID 149);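 also: 0% = growth of vehicle-treated wt1 cultures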; details: S. cerevisiae wt1 strain (SPY 50644) growth inhibition, active compounds read high
Outline: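 Vehicle-normalised growth inhibition; strain wt1; compound exposure.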

[3] = NCI Yeast Anticancer Drug Screen. Data for the rad50EPP+ strain (AID 151);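 also: 0% = growth of vehicle-treated control cultures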; details: S. cerevisiae rad50 mutant strain, active compounds read high
Outline: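 Genetically defined yeast (rad50EPP+, DNA damage repair alteration) is grown with compound, and inhibition of growth is expressed relative to vehicle-treated controls.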

[4] = NCI Yeast Anticancer Drug Screen. Data for the mgt1 strain (AID 153); details: S. cerevisiae mgt1 mutant growth inhibition, active compounds read high
Outline: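 In the mgt1 strain, test compounds were added and growth inhibition was determined relative to vehicle-treated controls.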

[5] = NCI Yeast Anticancer Drug Screen. Data for the rad50 strain (AID 155);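 also: 0% = growth of vehicle-only cultures of the same strain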; details: S. cerevisiae rad50 strain growth inhibition, active compounds read high
Outline: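 A DNA repair-deficient yeast mutant serves as the test organism; compound-induced growth inhibition is calculated against vehicle-treated cells.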

[6] = NCI Yeast Anticancer Drug Screen. Data for the mec2-1 strain (AID 157); details: S. cerevisiae mec2-1 strain, active compounds read high
Outline: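 Each compound was tested on mec2-1 yeast, a strain altered in DNA damage repair or cell cycle control. Growth inhibition is reported relative to vehicle.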

[7] = NCI Yeast Anticancer Drug Screen. Data for the rad14 strain (AID 159);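 also: 0% = growth of vehicle-treated control cultures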; details: S. cerevisiae rad14 strain growth inhibition, active compounds read high
Outline: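 Vehicle-treated cultures served as the baseline for growth inhibition of a DNA repair-mutant yeast strain exposed to each compound.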

[8] = NCI Yeast Anticancer Drug Screen. Data for the sgs1 mgt1 strain (AID 161);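 also: 0% = growth of cultures given vehicle only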; details: S. cerevisiae sgs1 mgt1 strain, active compounds read high
Outline: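 Mutant yeast exposed to compound; growth scored against vehicle-only wells.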

[9] = NCI Yeast Anticancer Drug Screen. Data for the CLN2oe strain (AID 163);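 also: 0% = growth of vehicle-only control cultures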; details: S. cerevisiae CLN2oe strain, active compounds read high
Outline: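 First, the altered yeast strain was treated with each compound; second, its growth was measured; finally, inhibition was derived by comparison with vehicle controls.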

[10] = NCI Yeast Anticancer Drug Screen. Data for the cln2 rad14 strain (AID 165);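 also: 0% = growth equal to vehicle treated cultures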; details: S. cerevisiae cln2 rad14 strain, active compounds read high
Outline: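 Test compounds were added to cln2 rad14 yeast cultures; inhibition of growth was then determined by comparison with vehicle treatment.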

[11] = NCI Yeast Anticancer Drug Screen. Data for the bub3 strain (AID 167); details: S. cerevisiae bub3 mutant strain, active compounds read high
Outline: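 Inhibition values come from growth of compound-treated mutant yeast normalised to vehicle-treated controls.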

[12] = NCI Yeast Anticancer Drug Screen. Data for the wt2 strain (AID 169);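 also: 0% = growth of vehicle-treated yeast cultures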; details: S. cerevisiae wt2 strain growth inhibition, active compounds read high
Outline: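 The panel's yeast strains carry defined changes in DNA repair or cell cycle genes. Each strain is grown with compound, and growth loss is scored relative to vehicle.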

[13] = NCI Yeast Anticancer Drug Screen. Data for the mlh1 strain (AID 171);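 also: 0% = growth of vehicle-treated control cultures of the same strain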; details: S. cerevisiae mlh1 strain growth inhibition, active compounds read high
Outline: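 Inhibition values reflect reduced yeast growth in the presence of compound, referenced to vehicle controls, using a strain chosen for its alteration in DNA repair or cell cycle control.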

[14] = NCI Yeast Anticancer Drug Screen. Data for the sgs1 strain (AID 173);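 also: 0% = growth of vehicle-only control cultures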; details: S. cerevisiae sgs1 mutant, active compounds read high
Outline: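 Vehicle-treated cultures served as reference for growth inhibition of a yeast strain altered in DNA damage repair or cell cycle control after compound exposure.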

[15] = NCI Yeast Anticancer Drug Screen. Data for the mlh1 rad18 strain (AID 175); details: S. cerevisiae mlh1 rad18 strain growth inhibition, active compounds read high
Outline: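 Inhibition values reflect reduced growth of mutant yeast versus vehicle-treated controls following compound exposure; the mutations affect DNA damage repair.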

[16] = NCI Yeast Anticancer Drug Screen. Data for the rad18 strain (AID 177); details: S. cerevisiae rad18 mutant growth inhibition, active compounds read high
Outline: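 Steps: expose repair-mutant yeast to compound; measure growth; express as inhibition relative to vehicle control.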

[17] = at 5.0 µM (retest, dose inferred, filed as 0.5)
[18] = at 50.0 µM (retest, dose inferred, filed as 5.0)

Measured: growth inhibition

CNC(=O)OCc1c(COC(=O)NC)c(-c2ccc(Cl)c(Cl)c2)n2c1CCC2
inactive: [1]; at 1.2 µM -21% | [1]; at 3.7 µM -27% | [1]; at 11.0 µM -14% | [2]; at 1.2 µM -53% | [2]; at 3.7 µM -56% | [2]; at 11.0 µM -48% | [3]; at 1.2 µM -19% | [3]; at 3.7 µM -21% | [3]; at 11.0 µM -31% | [3]; at 33.0 µM -28% | [3]; at 100.0 µM 4% | [4]; at 1.2 µM -66% | [4]; at 3.7 µM -73% | [4]; at 11.0 µM -69% | [5]; at 1.2 µM -51% | [5]; at 3.7 µM -51% | [5]; [17] 17% | [5]; at 11.0 µM -37% | [6]; at 1.2 µM -74% | [6]; at 3.7 µM -47% | [6]; [17] -5% | [6]; at 11.0 µM -32% | [7]; at 1.2 µM -34% | [7]; at 3.7 µM -36% | [7]; at 11.0 µM -31% | [8]; [17] 32% | [9]; at 1.2 µM -4% | [9]; at 3.7 µM -13% | [9]; at 11.0 µM -13% | [9]; at 33.0 µM 65% | [10]; [17] 38% | [11]; at 1.2 µM -58% | [11]; at 3.7 µM -61% | [11]; [17] 52% | [11]; at 11.0 µM -35% | [11]; at 50.0 µM 55.6% | [12]; at 1.2 µM -14% | [12]; at 3.7 µM -14% | [12]; at 11.0 µM -14% | [12]; at 33.0 µM 62% | [13]; at 1.2 µM -94% | [13]; at 3.7 µM -90% | [13]; at 11.0 µM -81% | [14]; at 1.2 µM -11% | [14]; at 3.7 µM -20% | [14]; at 11.0 µM -29% | [15]; [17] 5% | [16]; at 1.2 µM -39% | [16]; at 3.7 µM -46% | [16]; at 11.0 µM -32%
active: [1]; at 33.0 µM 77% | [1]; at 100.0 µM 97% | [2]; at 33.0 µM 71% | [2]; at 100.0 µM 98% | [4]; at 33.0 µM 95% | [4]; at 100.0 µM 98% | [5]; at 33.0 µM 87% | [5]; [18] 98% | [5]; at 50.0 µM 84.9% | [5]; at 100.0 µM 97% | [6]; at 33.0 µM 85% | [6]; [18] 98% | [6]; at 50.0 µM 87.5% | [6]; at 100.0 µM 98% | [7]; at 33.0 µM 98% | [7]; at 100.0 µM 98% | [8]; [18] 99% | [8]; at 50.0 µM 78.5% | [9]; at 100.0 µM 98% | [10]; [18] 99% | [10]; at 50.0 µM 86.9% | [11]; at 33.0 µM 93% | [11]; [18] 99% | [11]; at 100.0 µM 97% | [12]; at 100.0 µM 97% | [13]; at 33.0 µM 98% | [13]; at 100.0 µM 97% | [14]; at 33.0 µM 88% | [14]; at 100.0 µM 97% | [15]; [18] 97% | [15]; at 50.0 µM 91.2% | [16]; at 33.0 µM 94% | [16]; at 100.0 µM 97%
